Measurements as given in PubChem BioAssay (NCI).
Compounds without any hit were thinned out: in the full panel of roughly 83,000, 20% have a hit.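 Growth was measured after 48 h exposure to one concentration of compound in 96-well plates. Values under 10 count as active.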 Values without a mark were called inactive. Activity calls are given as the source filed them.

What was measured:
Assay in all cases: NCI-60 one-dose screen, 48 h (100 = growth as untreated, 0 = no growth, -100 = all killed)
Conditions in all cases: 10 µM unless noted
[1] = tested on: RPMI-8226 leukemia
[2] = tested on: OVCAR-8 ovarian
[3] = tested on: OVCAR-5 ovarian
[4] = tested on: OVCAR-4 ovarian
[5] = tested on: SK-OV-3 ovarian
[6] = tested on: IGROV1 ovarian
[7] = tested on: OVCAR-3 ovarian
[8] = tested on: HS 578T breast
[9] = tested on: NCI/ADR-RES ovarian
[10] = tested on: T-47D breast

With `Cn1c(=O)c2nc(SCc3ccccc3)n(C)c2n(C)c1=O` the growth [1] was 117%, the growth [2] was 106% and the growth [3] was 97.6%. The growth [4] was 118%, the growth [5] was 99.2% and the growth [6] was 139%. It also gave a growth [7] of 117%, a growth [8] of 104% and a growth [9] of 112%. For the same molecule, the growth [10] was 98.4%.

For `O=C(/C=C/c1cccnc1)/C=C/c1cccnc1`, the growth [1] was -61.1% (active), the growth [2] was -25.2% (active) and the growth [3] was -21.7% (active). For the same molecule, the growth [4] was 20.9%, the growth [5] was 31% and the growth [6] was -89.3% (active). The growth [7] was -40.9% (active), the growth [8] was -16% (active) and the growth [9] was 32.2%. For the same molecule, the growth [10] was -2.05% (active).

`Cc1cc(C)n2nc(SCC(=O)Nc3sc4c(c3C(N)=O)CCC4)nc2n1` was tested, and the growth [1] was 148%, the growth [2] was 112% and the growth [3] was 97.1%. The growth [4] was 122%, the growth [5] was 118% and the growth [6] was -2.56% (active). It also gave a growth [7] of 123%, a growth [8] of 121% and a growth [9] of 102%. It also gave a growth [10] of 109%.

Work on `COc1cc(Oc2cc(-c3cccnc3)ccc2NC(=O)Nc2ccc(F)cc2F)cc(OC)c1OC` yielded a growth [1] of 93.6%, a growth [2] of 92.8% and a growth [3] of 117%. It also gave a growth [4] of 113%, a growth [5] of 89.1% and a growth [6] of 116%. For the same molecule, the growth [7] was 102%, the growth [8] was 99.9% and the growth [9] was 95.2%. For the same molecule, the growth [10] was 71.5%.

In the case of `C=C(C[C@](O)(C(=O)/C=C/c1ccc(Cl)cc1)C(=O)OC)c1ccccc1`, the growth [1] is reported as -20.3% (active), the growth [2] is reported as 50.2% and the growth [3] is reported as 105%. It also gave a growth [4] of 84.4%, a growth [5] of 95.7% and a growth [6] of 81.2%. It also gave a growth [7] of 61.7%, a growth [8] of 104% and a growth [9] of 59.2%. The growth [10] was 36.2%.

`NC(N)=NN=c1c(=O)c2ccccc2c1=O` showed a growth [1] of 60.1%, a growth [2] of 81.5% and a growth [3] of 98.9%. The growth [4] was 103%, the growth [5] was 98.1% and the growth [6] was 102%. For the same molecule, the growth [7] was 80.6%, the growth [8] was 109% and the growth [9] was 91.7%. The growth [10] was 116%.

In the case of `O=C1NCN(CCO)CN1`, the growth [1] is reported as 85.6%, the growth [2] is reported as 99.9% and the growth [3] is reported as 101%. The growth [4] was 98.5%, the growth [5] was 95.4% and the growth [6] was 115%. For the same molecule, the growth [7] was 107%, the growth [8] was 96.7% and the growth [9] was 102%. The growth [10] was 89.9%.

In the case of `Fc1ccc(-c2nnc(/C=C/c3cn(-c4ccccc4)nc3-c3ccccc3)o2)cc1`, the growth [1] is reported as 104%, the growth [2] is reported as 98.2% and the growth [3] is reported as 82.2%. The growth [4] was 114%, the growth [5] was 85.5% and the growth [6] was 97.7%. For the same molecule, the growth [7] was 119%, the growth [8] was 96.9% and the growth [9] was 88.2%. The growth [10] was 72.6%.

With `COc1cc(/C=C/C(=O)N2CCN(C(=O)/C=C/c3ccccc3)CC2)cc(OC)c1OC` the growth [1] was 95.5%, the growth [2] was 98.1% and the growth [3] was 117%. For the same molecule, the growth [4] was 97.1%, the growth [5] was 122% and the growth [6] was 115%. It also gave a growth [7] of 120%, a growth [8] of 113% and a growth [9] of 108%. The growth [10] was 110%.

For `O=C(Nc1ccncc1)C(=O)c1cn(S(=O)(=O)c2cccc(F)c2)c2ccccc12`, the growth [1] was 30.1%, the growth [2] was 45% and the growth [3] was 73.9%. It also gave a growth [4] of 67.2%, a growth [5] of 93.8% and a growth [6] of 40.6%. For the same molecule, the growth [7] was 23.5%, the growth [8] was 55.8% and the growth [9] was -11.2% (active). For the same molecule, the growth [10] was 31.6%.

Molecule `Oc1[nH]c2ccc(Cl)cc2c1/C=c1/ccc2c(c1)N=C(c1ccc(C(F)(F)F)cc1)N=2` has a growth [1] of 69%, a growth [2] of 67.6% and a growth [3] of 76.2%. It also gave a growth [4] of 59.5%, a growth [5] of 84.4% and a growth [6] of 76.8%. For the same molecule, the growth [7] was 32.3%, the growth [8] was 74% and the growth [9] was 62.7%. It also gave a growth [10] of 60.5%.

With `C=C(C[C@@](O)(C(=O)Oc1ccccc1)C(=O)C1CCCCC1)c1ccccc1` the growth [1] was 92%, the growth [2] was 101% and the growth [3] was 103%. For the same molecule, the growth [4] was 97.8%, the growth [5] was 105% and the growth [6] was 110%. For the same molecule, the growth [7] was 106%, the growth [8] was 106% and the growth [9] was 101%. For the same molecule, the growth [10] was 96.2%.

Work on `O=C(Nc1nc(-c2ccccc2)cs1)c1cc(O)c(O)c(O)c1` yielded a growth [1] of 17.8%, a growth [2] of 39% and a growth [3] of 89.4%. It also gave a growth [4] of 44.5%, a growth [5] of 70% and a growth [6] of 33.2%. The growth [7] was 22.3%, the growth [8] was 73.6% and the growth [9] was 47%. For the same molecule, the growth [10] was 31.2%.

For `COc1cc([C@@H]2c3cc4c(cc3C(O[C@@H]3O[C@@H]5CO[C@@H](c6cccs6)OC5[C@H](O)[C@H]3O)C3COC(=O)[C@@H]32)OCO4)cc(OC)c1O` (stereo not given in full), the growth [1] was -20.8% (active), the growth [2] was -43% (active) and the growth [3] was -9.71% (active). The growth [4] was 13.8%, the growth [5] was -13.6% (active) and the growth [6] was -5.65% (active). The growth [7] was -54% (active), the growth [8] was -3.69% (active) and the growth [9] was 60.3%. For the same molecule, the growth [10] was -0.0776% (active).

In the case of `O=C1C(=O)c2ccc(Br)cc2-c2cc(Br)ccc21`, the growth [1] is reported as 25.9%, the growth [2] is reported as -1.14% (active) and the growth [3] is reported as 113%. The growth [4] was -99% (active), the growth [5] was 81% and the growth [6] was 68.7%. The growth [7] was -48.6% (active), the growth [8] was 86.4% and the growth [9] was -29.2% (active). For the same molecule, the growth [10] was 20%.

Molecule `O=[N+]([O-])c1ccc(N/N=C/c2c(O)ccc3ccccc23)nc1` has a growth [1] of 31%, a growth [2] of 34.9% and a growth [3] of 77.5%. For the same molecule, the growth [4] was 21.2%, the growth [5] was 50.9% and the growth [6] was 18.5%. For the same molecule, the growth [7] was 20.3%, the growth [8] was 117% and the growth [9] was 27.3%. The growth [10] was 47.4%.

`CCC1=C(c2ccc(OC)cc2)C(C)(C)Oc2cc(O)c(CN3CCCC3)cc21` was tested, and the growth [1] was 57.5%, the growth [2] was 95.4% and the growth [3] was 81.9%. It also gave a growth [4] of 99.3%, a growth [5] of 89.2% and a growth [6] of 87.1%. It also gave a growth [7] of 83.4%, a growth [8] of 86% and a growth [9] of 84.6%. For the same molecule, the growth [10] was 68.2%.

Molecule `Cc1cc(=O)n2n1-c1ccc(Cl)cc1NC(=O)C2` has a growth [1] of 99.2%, a growth [2] of 97% and a growth [3] of 103%. The growth [4] was 98.8%, the growth [5] was 109% and the growth [6] was 112%. The growth [7] was 108%, the growth [8] was 117% and the growth [9] was 108%. The growth [10] was 118%.

`[O-]/[N+](=C\C=C\c1ccccc1)c1ccccc1` was tested, and the growth [1] was 87.3%, the growth [2] was 121% and the growth [3] was 107%. The growth [4] was 92.1%, the growth [5] was 110% and the growth [6] was 113%. The growth [7] was 99.9%, the growth [8] was 130% and the growth [9] was 103%. The growth [10] was 95.6%.

Molecule `Cc1cc(NCCCNc2ccnc3cc(Cl)ccc23)nc(N2CCN(C)CC2)n1` has a growth [1] of 38.5%, a growth [2] of 77.1% and a growth [3] of 86.6%. The growth [4] was 59.5%, the growth [5] was 106% and the growth [6] was 83.1%. The growth [7] was 80%, the growth [8] was 91.9% and the growth [9] was 107%. For the same molecule, the growth [10] was 81.4%.

Molecule `O=C1C(Cl)=C(N=Nc2c(Cl)c(O)c3ccccc3c2O)C(=O)c2ccccc21` has a growth [1] of 69.2%, a growth [2] of 79.1% and a growth [3] of 121%. For the same molecule, the growth [4] was 72.3%, the growth [5] was 89.8% and the growth [6] was 60.1%. The growth [7] was 24.3%, the growth [8] was 55.3% and the growth [9] was 73.8%. For the same molecule, the growth [10] was 66.9%.

For `CCCCCCCCSc1ncnc2c1ncn2CO`, the growth [1] was 60.7%, the growth [2] was 90.4% and the growth [3] was 103%. It also gave a growth [4] of 60.3%, a growth [5] of 83.1% and a growth [6] of 93.3%. It also gave a growth [7] of 78.2%, a growth [8] of 95.6% and a growth [9] of 86.8%. It also gave a growth [10] of 62%.

With `O=C1C[C@@H]2/C(=C(O)\C=C\c3ccccc3)C(=O)C=C[C@@H]2O1` the growth [1] was 32.5%, the growth [2] was 8.54% (active) and the growth [3] was 51.5%. The growth [4] was 37.5%, the growth [5] was 86.1% and the growth [6] was -52.6% (active). For the same molecule, the growth [7] was -46.2% (active), the growth [8] was -2.33% (active) and the growth [9] was 7.67% (active). It also gave a growth [10] of 16.7%.

Work on `O=C(NN(C(=O)c1ccccc1)c1cccs1)c1ccccc1` yielded a growth [1] of 94.4%, a growth [2] of 120% and a growth [3] of 105%. It also gave a growth [4] of 106%, a growth [5] of 102% and a growth [6] of 102%. The growth [7] was 115%, the growth [8] was 104% and the growth [9] was 103%. It also gave a growth [10] of 94.9%.

Work on `C[N+]1(CCc2ccccc2)CCC(CCC2CC[N+](C)(CCc3ccccc3)CC2)CC1` (stereo not given) yielded a growth [1] of 126%, a growth [2] of 97% and a growth [3] of 104%. The growth [4] was 103%, the growth [5] was 107% and the growth [6] was 105%. For the same molecule, the growth [7] was 107%, the growth [8] was 103% and the growth [9] was 105%. For the same molecule, the growth [10] was 102%.
